Test results from PubChem BioAssay AID1159580 (chemical genetic matrix, 2015).
Hit rate of the full screen: of about 5,500 compounds, about 2,000 (36%) were called active. Another 18% or so got no clear call; they are omitted. Cut-off read from the data, not from the text of the source: active = normalized growth mostly below about 0.91 (no sharp cut-off); inconclusive = no clear call, values can overlap the other calls; inactive = mostly above about 0.92. The list shows a part of the results.

Test: chemical genetic growth profiling, strain panel (AID 1159580);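 note: tested at 20 µM; growth read once vehicle control cultures reached saturation at 30 °C; 1 = growth at the plate median or of vehicle wells; lower values mean less growth of the strain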
Conditions: S. cerevisiae deletion strains, growth OD
[1] = locus YAL040C, strain CLN3, stronger effect = lower value
[2] = locus YCL061C, strain MRC1 (second series), stronger effect = lower value
[3] = locus YDR363W, strain ESC2, stronger effect = lower value
[4] = locus YER002W, strain NOP16, stronger effect = lower value
[5] = locus YMR263W, strain SAP30, stronger effect = lower value
[6] = locus YMR307W, strain GAS1, stronger effect = lower value
[7] = locus YNL128W, strain TEP1, stronger effect = lower value
[8] = locus YNL153C, strain GIM3, stronger effect = lower value
[9] = locus YNL175C, strain NOP13, stronger effect = lower value
[10] = locus YNL197C, strain WHI3, stronger effect = lower value
[11] = locus YNL224C, strain SQS1, stronger effect = lower value
[12] = locus YNL322C, strain KRE1, stronger effect = lower value
[13] = locus YOR083W, strain WHI5 (second series), stronger effect = lower value
[14] = locus YPL055C, strain LGE1, stronger effect = lower value
[15] = locus YPL241C, strain CIN2, stronger effect = lower value
[16] = locus YAL013W, strain DEP1, stronger effect = lower value
[17] = locus YDR150W, strain NUM1, stronger effect = lower value
[18] = locus YJR075W, strain HOC1, stronger effect = lower value
[19] = locus YGR078C, strain PAC10, stronger effect = lower value
[20] = locus YGR229C, strain SMI1, stronger effect = lower value

Measured: normalized growth

Oc1ccc(C2CNCCc3c2cc(O)c(O)c3Cl)cc1 (stereo not drawn)
inactive: [1] 0.987 | [2] 0.986 | [3] 1.03 | [4] 0.997 | [5] 0.994 | [6] 1.02 | [7] 0.984 | [8] 0.935 | [9] 1 | [10] 0.977 | [11] 1.06 | [12] 1.02 | [13] 0.965 | [14] 0.989 | [15] 0.981

C=CCN1CCc2c(cc(O)c(O)c2Cl)C(c2ccccc2)C1 (stereo not drawn)
active: [2] 0.934 | [17] 0.907 | [12] 0.754
inactive: [16] 0.917 | [1] 0.992 | [3] 0.891 | [4] 0.996 | [5] 0.995 | [6] 0.993 | [8] 0.911 | [9] 0.981 | [10] 0.904 | [11] 1.04 | [13] 0.958

CN1CCc2c(cc(O)c(O)c2Cl)C(c2cccc(Cl)c2)C1 (stereo not drawn)
inactive: [1] 1.07 | [2] 0.945 | [3] 0.962 | [4] 1.01 | [6] 0.993 | [9] 1 | [10] 0.991 | [11] 1.01 | [12] 0.917 | [13] 0.982
active: [18] 0.837 | [14] 0.466 | [15] 0.927

C=CCN1CCc2cc(O)c(O)cc2C(c2ccccc2)C1 (stereo not drawn)
inactive: [16] 0.95 | [1] 1.06 | [2] 0.979 | [3] 0.994 | [4] 1.02 | [19] 1.01 | [20] 0.917 | [5] 1 | [6] 1 | [7] 1.02 | [8] 1.01 | [9] 1.02 | [10] 1.02 | [11] 1 | [12] 0.966 | [13] 1.02

C=CCN1CCc2c(cc(O)c(O)c2Br)[C@@H](c2ccccc2)C1
inactive: [1] 1.03 | [4] 1 | [8] 0.945 | [9] 1.04 | [10] 0.98 | [11] 1.02 | [13] 0.987
active: [3] 0.8 | [15] 0.122

CN1CCc2cc(Cl)c(O)cc2[C@@H](c2ccccc2)C1
inactive: [1] 1.01 | [2] 1 | [3] 1.01 | [4] 1.04 | [20] 1.03 | [6] 0.993 | [8] 1.02 | [9] 1.01 | [10] 0.995 | [11] 1.01 | [13] 1.03 | [14] 0.995

Oc1cc2c(c(Cl)c1O)CCNCC2c1ccccc1 (stereo not drawn)
inactive: [1] 0.985 | [2] 0.985 | [3] 0.977 | [4] 0.978 | [19] 0.995 | [5] 1.01 | [6] 0.988 | [8] 0.967 | [9] 1.02 | [10] 1.01 | [11] 1.04 | [12] 0.981 | [13] 1.01 | [15] 0.981
active: [17] 0.925 | [18] 0.875 | [14] 0.57

CN1CCc2cc(O)c(O)cc2C(c2ccccc2)C1 (stereo not drawn)
inactive: [16] 1.02 | [1] 1 | [2] 0.997 | [3] 1.02 | [4] 1 | [5] 1 | [6] 0.998 | [7] 1 | [8] 1.01 | [9] 1.01 | [10] 1.01 | [11] 1 | [12] 1 | [13] 1.01 | [15] 1

Cc1cccc(C2CN(C)CCc3c2cc(O)c(O)c3Cl)c1 (stereo not drawn)
inactive: [1] 1.01 | [2] 0.988 | [3] 1 | [4] 1.01 | [6] 1.01 | [9] 1.01 | [10] 1.01 | [11] 1.01 | [12] 0.973 | [13] 1.01 | [15] 0.996

O=C(CC[N+](=O)[O-])OC[C@H]1O[C@@H](O)[C@H](OC(=O)CC[N+](=O)[O-])[C@@H](OC(=O)CC[N+](=O)[O-])[C@@H]1OC(=O)CC[N+](=O)[O-]
inactive: locus YBR021W, strain FUR4, stronger effect = lower value 1.04 | locus YBR229C, strain ROT2, stronger effect = lower value 1.02 | locus YCL029C, strain bik1, stronger effect = lower value 1.01 | locus YDL035C, strain GPR1, stronger effect = lower value 1.08 | locus YDL074C, strain BRE1, stronger effect = lower value 1.18 | locus YDL101C, strain DUN1, stronger effect = lower value 1.02 | locus YDL185W, strain tfp1, stronger effect = lower value 1.01 | locus YDL192W, strain arf1, stronger effect = lower value 1.03 | locus YDR101C, strain arx1, stronger effect = lower value 1.01 | [17] 1.03 | locus YDR162C, strain NBP2, stronger effect = lower value 1.05 | locus YDR318W, strain mcm21, stronger effect = lower value 1.03 | locus YDR388W, stronger effect = lower value 0.999 | locus YDR502C, strain sam2, stronger effect = lower value 1.02 | locus YEL061C, strain CIN8, stronger effect = lower value 1.03 | locus YER110C, stronger effect = lower value 0.998 | locus YER155C, strain BEM2, stronger effect = lower value 1.01 | locus YER167W, strain BCK2, stronger effect = lower value 1.02 | locus YGL078C, strain dbp3, stronger effect = lower value 1 | locus YGL086W, strain mad1, stronger effect = lower value 1.01 | locus YGL248W, strain PDE1, stronger effect = lower value 1.05 | locus YGR135W, strain pre9, stronger effect = lower value 1.01 | locus YGR252W, strain gcn5, stronger effect = lower value 1.04 | locus YHR030C, strain SLT2, stronger effect = lower value 1.02 | locus YHR079C, strain IRE1 (second series), stronger effect = lower value 0.998 | locus YHR094C, strain hxt1, stronger effect = lower value 1.01 | locus YHR129C, strain ARP1, stronger effect = lower value 1.04 | locus YHR200W, strain rpn10, stronger effect = lower value 1.02 | locus YIL066C, strain RNR3, stronger effect = lower value 1.04 | locus YIL073C, strain SPO22, stronger effect = lower value 1.13 | locus YIL125W, strain kgd1, stronger effect = lower value 1 | locus YIR030C, strain dcg1, stronger effect = lower value 1.03 | locus YJL095W, strain BCK1, stronger effect = lower value 1.08 | locus YJL134W, strain LCB3, stronger effect = lower value 1.02 | locus YJL168C, strain set2, stronger effect = lower value 1.01 | locus YJL187C, strain SWE1 (second series), stronger effect = lower value 1.04 | locus YKL009W, strain mrt4, stronger effect = lower value 0.993 | locus YKL068W, stronger effect = lower value 1 | locus YKL085W, strain MDH1 (second series), stronger effect = lower value 1.01 | locus YKL085W, strain MDH1, stronger effect = lower value 1.01 | locus YKR001C, strain vps1, stronger effect = lower value 1.07 | locus YLR039C, strain RIC1, stronger effect = lower value 1.23 | locus YLR058C, strain SHM2, stronger effect = lower value 1.03 | locus YLR102C, strain apc9, stronger effect = lower value 0.991 | locus YLR268W, strain sec22, stronger effect = lower value 1.04 | locus YLR330W, strain CHS5, stronger effect = lower value 1.03 | locus YLR342W, strain FKS1 (second series), stronger effect = lower value 1.06 | locus YLR371W, strain rom2, stronger effect = lower value 1.02 | locus YLR418C, strain cdc73, stronger effect = lower value 1.15 | locus YML016C, strain PPZ1, stronger effect = lower value 1.02 | locus YML032C, strain rad52, stronger effect = lower value 0.999 | locus YML124C, strain tub3, stronger effect = lower value 1.02 | locus YMR078C, strain ctf18, stronger effect = lower value 1.01 | locus YMR223W, strain ubp8, stronger effect = lower value 1.02 | [6] 1.24 | locus YNL067W, strain RPL9B, stronger effect = lower value 1.02 | [8] 1.05 | locus YNL233W, strain BNI4, stronger effect = lower value 1.08 | locus YNL250W, strain rad50, stronger effect = lower value 0.995 | locus YNL271C, strain bni1, stronger effect = lower value 1.01 | locus YNL298W, strain CLA4, stronger effect = lower value 1.01 | locus YNL307C, strain MCK1, stronger effect = lower value 1.01 | locus YNR052C, strain pop2, stronger effect = lower value 1 | locus YOL012C, strain htz1 1.02 | locus YOL147C, strain pex11, stronger effect = lower value 0.996 | locus YOR061W, strain CKA2, stronger effect = lower value 1.02 | locus YOR069W, strain VPS5, stronger effect = lower value 1.02 | locus YOR136W, strain idh2, stronger effect = lower value 1.01 | locus YOR144C, strain elg1, stronger effect = lower value 1 | locus YOR184W, strain ser1, stronger effect = lower value 1.03 | locus YOR316C, strain cot1, stronger effect = lower value 0.992 | locus YPR119W, strain clb2, stronger effect = lower value 0.998 | locus YPR141C, strain kar3, stronger effect = lower value 1 | locus YPR163C, strain tif3, stronger effect = lower value 1.01 | locus YPR167C, strain met16, stronger effect = lower value 1.02 | strain wtn01, stronger effect = lower value 1.02
